Assay results reported in PubChem BioAssay AID588689 (Southern Research Specialized Biocontainment Screening …, 2011).
Hit rate of the full screen: of about 340,000 compounds, about 1,000 (0.29%) were called active. Cut-off read from the data, not from the text of the source: inconclusive = inhibition above about 29% without an active follow-up result; inactive = below that. The list is a sample of the results. Measured potencies and affinities stand elsewhere.

Target: Genome polyprotein (Dengue virus type 2 (strain 16681-PDK53)) (UniProt P29991)
Assay: flavivirus cap methylation enzyme inhibition – biochemical, confirmation dose response, primary screen (AID 588689)
Settings: Dengue-2 NS5 methyltransferase capping enzyme assay, at 25 µM, stronger effect = higher value
[1] = measured here: pilot screen replicate inhibition

| SMILES | inhibition | inhibition [1] |
| --- | --- | --- |
| Cc1ccc(C(=O)c2c(C)oc3c2C(=O)C(=O)c2ccccc2-3)cc1 | 21.1% (inactive) |  |
| O=C1c2ccccc2C(=O)c2c1oc(C(F)(F)F)c2C(=O)c1ccccc1 | -2.07% (inactive) |  |
| Cc1ccc(C(=O)c2coc3ccc(O)cc23)cc1 | 2.6% (inactive) |  |
| Cc1oc2c(c1C(=O)c1ccc(Cl)cc1)C(=O)C(=O)c1ccccc1-2 | 28% (inactive) |  |
| COc1ccc(C(=O)c2c(C(F)(F)F)oc3c2C(=O)c2ccccc2C3=O)cc1 | 9.03% (inactive) |  |
| O=C(c1ccccc1)c1coc2c1C(=O)c1ccccc1C2=O | 6.1% (inactive) |  |
| Cc1ccc(C(=O)c2c[nH]cc2-c2ccccc2)cc1 | -3.21% (inactive) |  |
| COc1ccc(C(=O)c2coc(-c3ccccc3C(=O)O)c2C(=O)O)cc1 | 2.56% (inactive) |  |
| CN1CCN(CCCNC(=O)Cn2ncc3c4ccccc4n(C)c3c2=O)CC1 | -0.7% (inactive) |  |
| CCOc1ccc(C(=O)Nc2cccc(NC(=O)c3cccs3)c2)cc1[N+](=O)[O-] | -6.19% (inactive) |  |
| COc1cc(OC)cc(C(=O)NCCCNC(=O)c2cccnc2)c1 | -1.78% (inactive) |  |
| Cc1nc(N2CCOCC2)[nH]c(=O)c1CCC(C)C | -3.29% (inactive) |  |
| CC(=C\C(=O)O)/C(=C\c1cccc2ccccc12)C(=O)O | -1.16% (inactive) |  |
| CCn1c(=S)sc2c(=O)n(-c3ccccc3)c(SCC(=O)NCc3ccco3)nc21 | 2.42% (inactive) |  |
| CN1C[C@H]2CON(C)[C@H]2C[C@H]1c1cccc(-c2ccccc2)c1 | -6.62% (inactive) | -3.38% |
| COc1ccc(-n2c(-c3ccc(Br)cc3)nc(=S)c3c2CCCC3)cc1 | -4.74% (inactive) |  |
| CC(C)CCNC(=O)c1ccc(-n2cnc3cccnc32)cc1 | -2.72% (inactive) |  |
| COc1ccc2cc(CCNC(=O)CCc3ccccc3)c(=O)[nH]c2c1 | 0.89% (inactive) |  |
| O=C(Nc1ncn[nH]1)c1ccc(S(=O)(=O)N2CCOCC2)cc1 | -3.52% (inactive) |  |
| COc1ccc(C2=CC(=O)CC(C)(C)C2)cc1 | 2.79% (inactive) |  |

| SMILES | inhibition | inhibition [1] |
| --- | --- | --- |
| COC(=O)COc1ccc(NC(=O)C(c2ccccc2)c2ccccc2)cc1 | -6.79% (inactive) |  |
| COC(=O)c1ccc(C(C2C(=O)CC(C)(C)CC2=O)C2C(=O)CC(C)(C)CC2=O)cc1 | -3.89% (inactive) |  |
| CC1(C)CC(=O)C(C(c2cccnc2)C2C(=O)CC(C)(C)CC2=O)C(=O)C1 | 12.3% (inactive) | -0.765% |
| COc1cccc(C(C2C(=O)CC(C)(C)CC2=O)C2C(=O)CC(C)(C)CC2=O)c1 | 23.1% (inactive) |  |
| CC1(C)CC(=O)C(C(c2ccc(F)cc2)C2C(=O)CC(C)(C)CC2=O)C(=O)C1 | -0.73% (inactive) |  |
| CC(=O)N(C)N(C)c1cc(C)nc(N)n1 | 0.78% (inactive) |  |
| Nn1cnnc1N/N=C/c1ccc(F)cc1 | 0.39% (inactive) |  |
| COc1ccc(CNc2ccc(S(N)(=O)=O)cc2)c(OC)c1OC | -2.41% (inactive) |  |
| CCOc1ccc(NC(=O)N2CCCC2C(=O)NCC2CCCO2)cc1 (stereo unspecified) | -7.19% (inactive) |  |
| O=C1CCCc2oc3c(c21)CCCC3 | 0.9% (inactive) |  |
| COCCN1C(=O)C(=O)/C(=C(/O)c2ccc3c(c2)OCCO3)C1c1ccc(C(=O)OC)cc1 (stereo unspecified) | 0.56% (inactive) |  |
| COc1ccc(-c2csc(NC(=O)CSc3nc(C)cs3)n2)cc1 | -6.77% (inactive) |  |
| COc1ccc(-c2csc(NC(=O)CSc3n[nH]c(C)n3)n2)cc1 | -3.23% (inactive) |  |
| COc1ccccc1C(C)NCC(=O)NCc1ccc(C)cc1 (stereo unspecified) | -3.92% (inactive) |  |
| Cc1nnc(SCC(=O)Nc2nnc(SCc3cccc(Br)c3)s2)s1 | 0.64% (inactive) |  |
| CCCc1nc(SCC(=O)Nc2nc3c(s2)CCCC3)c2ccccc2n1 | 2.76% (inactive) |  |
| COc1ccc(N2C(=O)CSC2c2ccccc2[N+](=O)[O-])cc1 (stereo unspecified) | 0.75% (inactive) |  |
| CCOc1ccc(C(=O)N/N=C/c2ccccc2[N+](=O)[O-])cc1 | -7.26% (inactive) |  |
| O=C1NN(c2ccccc2)C(=O)/C1=C\c1ccc2c(c1)OCO2 | 15.1% (inactive) |  |
| COc1ccc(C(=Cc2ccccc2[N+](=O)[O-])C(=O)O)cc1 | -6.2% (inactive) |  |

| SMILES | inhibition | inhibition [1] |
| --- | --- | --- |
| O=C1c2cccc([N+](=O)[O-])c2C(=O)N1c1ccccc1 | 0% (inactive) |  |
| CCOc1ccc(N2C(=O)C(=O)/C(=C(/O)c3ccccc3)C2c2ccccc2[N+](=O)[O-])cc1 (stereo unspecified) | 13.8% (inactive) |  |
| COc1cc(/C=C2/C(=O)NN(c3ccc(C)c(Cl)c3)C2=O)cc([N+](=O)[O-])c1O | 69.8% (inactive) |  |
| CN1C/C(=C/c2ccccc2[N+](=O)[O-])C(=O)/C(=C\c2ccccc2[N+](=O)[O-])C1 | 1.54% (inactive) |  |
| CCc1noc(C)c1C(=O)NCCc1ccc(OC)c(OC)c1 | -2.74% (inactive) |  |
| CCOC(=O)C1C(C)=C(Nc2ccc(OC)cc2)C(=O)N1c1ccc(OC)cc1 (stereo unspecified) | -2.18% (inactive) |  |
| O=C(Cn1cc([N+](=O)[O-])cn1)NCc1ccccc1Cl | -6.16% (inactive) |  |
| Cc1c(C2(O)CCCCC2)[nH]c2ccc(C#N)cc12 | 1.37% (inactive) |  |
| O=C(O)/C=C\c1cc2c(cc1[N+](=O)[O-])OCO2 | 4.71% (inactive) |  |
| O=C1NC(=S)N/C1=C/c1cc2c(cc1[N+](=O)[O-])OCO2 | 6.53% (inactive) |  |
| O=C1NC(=O)C(=Cc2ccccc2[N+](=O)[O-])S1 | 13.1% (inactive) |  |
| CC1(C)OC(C)(C)/C(=C\c2ccccc2[N+](=O)[O-])C1=O | -3.9% (inactive) |  |
| CCOC(=O)N1CCC(NC(=O)CSCc2nc(-c3ccccc3Cl)oc2C)CC1 | -1.81% (inactive) |  |
| CCc1ccc(C)[n+](CC(=O)c2cccs2)c1 | -10.5% (inactive) |  |
| O=C(c1cccnc1)N1CCN(S(=O)(=O)c2cccc(Cl)c2)CC1 | 2.63% (inactive) |  |
| Cc1cccc(CCNS(=O)(=O)c2ccc3c(c2)NC(=O)CS3)c1 | -3.63% (inactive) |  |
| CSCCC(NC(N)=O)C(=O)Nc1ccc2ccccc2c1 (stereo unspecified) | 3.12% (inactive) |  |
| NC(=O)c1ccc(NC(=O)CNc2cc(S(=O)(=O)N3CCOCC3)ccc2N2CCCC2)cc1 | -2.57% (inactive) |  |
| CCN(CC)C(=O)c1ccccc1NC(=O)CN1C(=O)c2ccccc2S1(=O)=O | -2.2% (inactive) |  |
